Hits are enriched below; roughly 2.8% of the tested compounds scored in any of these assays.
HEK293 viab = reduces viability of HEK-293 SNCA reporter cells | HEK-293-SNCA-luc viability, GF-AFC fluorescence, 24 h | Potency, µM (top dose mostly 57.1 µM), for inactives: at the highest dose activity change, negative = cytotoxicity, usual class: cytotoxic | actives 0.12% (n = 150,000);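 also: potency is read from the fitted curve at half-maximal effect; 0% = DMSO-treated cells and -100% = medium-only wells without cells; nearly all actives have a fitted effect of over 30% in size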
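Cytotoxicity counterscreen: after 24 h compound treatment of genome-edited SNCA-luciferase HEK-293 cells, live-cell protease substrate GF-AFC read by fluorescence after 30 min; activity scaled between DMSO (0%) and medium-only (-100%), curves Hill-fitted.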
IP6K1 inh = IP6K1 kinase inhibition; AID 1645851; actives 0.81% (n = 140,000); Q92551; IP6K1 kinase, ADP-Glo luminescence, 2 h; hits give low values; activity change, % (series mostly up to about 58 µM); in the data active = activity change below about -25%; also: % is scaled to controls: 0 for no effect and ±100 for the full control effect
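ADP-Glo luminescence measures ADP made by human IP6K1 during a 2 h RT reaction with ATP/IP6 (mix at 1.3 mM/130 uM); top library doses 57.5 and 19.1 uM final.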
SNCA expr inhib = SNCA gene expression inhibition | Potency, µM (highest dose often 57.2 µM), for inactives: at the top dose activity change, negative = inhibition, hits mostly inhibitors | actives 0.17% (n = 140,000) | HEK-293 SNCA-luciferase knock-in, luminescence, 24 h;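 also: potency is read from the fitted curve at half-maximal effect; plate controls were DMSO cells for no effect and cell-free wells for full effect; nearly all actives have a fitted effect of over 45% in size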
KDM5B inh = blocks human KDM5B histone demethylase activity; KDM5B demethylase, FDH-coupled NADH fluorescence (FDH is formaldehyde dehydrogenase); Potency, µM (series often up to 57.7 µM), most hits filed as inhibitors; actives 2.6% (n = 220,000); also: potency is read from the fitted curve at half-maximal effect; 0% is about no effect; nearly all actives have a fitted effect of over 70% in size
Target sequence (Q9UGL1 whole entry, looked up): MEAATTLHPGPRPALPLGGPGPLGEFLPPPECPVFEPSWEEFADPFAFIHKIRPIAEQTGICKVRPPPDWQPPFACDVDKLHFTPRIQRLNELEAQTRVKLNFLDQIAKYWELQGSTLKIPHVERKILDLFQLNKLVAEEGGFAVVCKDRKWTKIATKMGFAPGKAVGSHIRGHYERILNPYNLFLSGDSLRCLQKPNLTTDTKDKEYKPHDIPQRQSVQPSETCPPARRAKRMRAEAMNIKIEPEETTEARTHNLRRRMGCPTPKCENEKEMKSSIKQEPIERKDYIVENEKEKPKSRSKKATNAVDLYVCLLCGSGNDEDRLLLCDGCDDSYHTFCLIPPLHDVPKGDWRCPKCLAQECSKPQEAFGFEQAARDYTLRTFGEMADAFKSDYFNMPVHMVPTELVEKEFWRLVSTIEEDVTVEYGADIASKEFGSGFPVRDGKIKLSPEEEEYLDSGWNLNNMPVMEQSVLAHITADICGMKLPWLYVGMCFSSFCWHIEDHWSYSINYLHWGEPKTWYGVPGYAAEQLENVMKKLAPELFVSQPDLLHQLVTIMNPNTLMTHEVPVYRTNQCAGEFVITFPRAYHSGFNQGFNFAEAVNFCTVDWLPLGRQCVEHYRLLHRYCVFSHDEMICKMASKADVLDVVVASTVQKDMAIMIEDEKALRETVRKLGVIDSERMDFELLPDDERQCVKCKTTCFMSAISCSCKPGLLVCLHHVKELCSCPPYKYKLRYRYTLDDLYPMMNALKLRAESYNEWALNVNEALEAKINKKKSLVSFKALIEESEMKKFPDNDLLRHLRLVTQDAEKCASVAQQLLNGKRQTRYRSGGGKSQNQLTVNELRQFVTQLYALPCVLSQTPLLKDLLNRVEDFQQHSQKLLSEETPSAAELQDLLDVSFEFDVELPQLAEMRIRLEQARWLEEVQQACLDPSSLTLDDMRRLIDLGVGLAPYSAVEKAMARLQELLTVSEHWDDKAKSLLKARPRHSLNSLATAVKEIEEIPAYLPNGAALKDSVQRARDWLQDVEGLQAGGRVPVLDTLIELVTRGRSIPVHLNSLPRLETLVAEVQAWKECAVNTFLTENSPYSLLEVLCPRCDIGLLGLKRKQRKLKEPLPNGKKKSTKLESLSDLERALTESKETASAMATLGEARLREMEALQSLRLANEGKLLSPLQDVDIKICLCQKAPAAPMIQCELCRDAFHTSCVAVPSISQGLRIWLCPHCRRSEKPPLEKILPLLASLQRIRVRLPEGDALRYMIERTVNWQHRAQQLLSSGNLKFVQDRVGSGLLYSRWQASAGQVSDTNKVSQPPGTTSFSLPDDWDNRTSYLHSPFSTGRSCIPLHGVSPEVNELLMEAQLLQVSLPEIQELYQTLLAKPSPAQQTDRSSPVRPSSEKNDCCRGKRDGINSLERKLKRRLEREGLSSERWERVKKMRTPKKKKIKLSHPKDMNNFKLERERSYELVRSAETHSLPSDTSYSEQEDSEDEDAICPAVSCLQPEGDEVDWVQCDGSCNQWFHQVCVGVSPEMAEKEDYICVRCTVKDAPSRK
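Compound dilutions met 200 nM (final) KDM5BΔAP for 10 min at room temperature before substrate addition. The substrate mix held 12.5 µM H3K4me3 with cofactors 25 µM α-ketoglutarate and 50 µM Fe²⁺. NADH signal gain over 30 min defined activity.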
An asterisk follows results filed as active; i = inactive; ? = inconclusive; . = no result shown; [ ] = another dose, or the depositor's remark. Unless noted, calls follow the shape of the dose curve; as a rule, active = well fitted curve in the direction sought with a large enough effect; inconclusive = small, poorly fitted or top-dose-only effect, or another doubt; inactive = no such curve, though single readings can be large; an effect the other way counts as inactive or inconclusive.

SMILES	HEK293 viab	IP6K1 inh	SNCA expr inhib	KDM5B inh
Cc1ccc([S+](=O)([O-])NC2CCCN(c3ccc4nnc(C)n4n3)C2)cc1 (centres undefined)	.	-4	.	.
O=C(C1CCN(S(=O)(=O)N2CCOCC2)CC1)N1CCc2nc3cc[nH]n3c(=O)c2C1	-11%	0	-17%	32µM*
O=C(Cc1ccccc1)N1C[C@@H](CO)[C@@H]2Oc3ccc(Cl)cc3[C@@H]21	.	16	.	.
CC(=O)Nc1cccc(C(=O)NCc2nnc3ccc(-c4ccccc4)nn23)c1	-2%	0	-1%	32µM*
COc1cc2ncnc(Nc3ccc(F)c(Cl)c3)c2cc1O	-1%	4	.	.
Cn1ccc2c(C(=O)NCc3cccnc3)nc(-c3cccnc3)cc21	-6%[87.6 µM]	20	-4%[87.6 µM]	i
CCOC(=O)NC(=O)COC(=O)CNC(=O)c1cccc(C)c1	.	.	.	i
Cn1nc(C(=O)OCCOc2ccccc2F)c2ccccc2c1=O	.	.	.	i
COc1ccccc1CN1CCNc2cnc(Nc3ccccc3)cc2C1	-19%[87.6 µM]	-19	-19%[87.6 µM]	?
COc1ccc(-c2cc3c(=O)n(CCNC(=O)c4c(F)cccc4F)ccn3n2)cc1	0%	3	5%	22µM*
Cc1ccccc1CNC(=O)c1cc2cn(C(C)C)cc2s1	4%	12	18%	18µM*
Cc1cccc(N2Cc3c(NCCCc4ccccc4)ncnc3N(C)CC2=O)c1	-18%	12	-7%	.
CC(C)N(C)CC1CCN(C(=O)NCCc2ccc(F)cc2)CC1	.	.	.	i
CCc1nc2c(c(-c3ccc(Cl)cc3)n1)CCN(Cc1cccc3ccccc13)CC2	3%	-4	-21%	?
COc1ccc(-c2cc3nc4c(c(=O)n3[nH]2)CCN(C(=O)COc2ccccc2C)C4)cc1	-4%	29	34%	32µM*
Cn1c(=O)c2c(-c3ccccc3)n3c(c2n(C)c1=O)C(c1cccc(Cl)c1)OCC3(C)C (centres undefined)	.	.	.	i
CC(=O)N1Cc2ccccc2CC2(CCCN(CC3CCNC3)C2)C1 (centres undefined)	0%	1	-11%	25µM*
COCc1cc(N2CCc3onc(-c4cccc5ccccc45)c3C2)ncn1	-25%	12	?	28µM*
COc1cc(O)c2c(c1)C1OC1C[C@H](O)[C@H](O)C(=O)/C=C\C[C@H](C)OC2=O (some centres undefined)	12µM*	5	.	.
Cn1cc(-c2cccc(O)c2)c2nc(COc3ccc(Cl)cc3)cn2c1=O	?	-6	?	i
CS(=O)(=O)Nc1ccc(NC(=O)Cc2ccc3c(c2)CCC3)cc1	.	.	.	i
Cc1ccc2c(C(=O)NCc3cccc(Cl)c3)cc(NC(=O)C(C)C)cc2n1	7%	28	-3%	25µM*
COc1cccc(-c2nc3cnccn3c2NCCC(=O)N2CCCC(C)C2)c1 (centres undefined)	?	6	2%	28µM*
O=C(NCc1ccc(F)cc1)c1nc(-c2cccc(F)c2)c2cnccn12	-18%	11	7%	i
Cc1cccc(-n2nc(-c3c(C)nc4scc(CC(=O)NCCC(C)C)n4c3=O)cc2C)c1	-6%	9	-17%	25µM*
SMILES	HEK293 viab	IP6K1 inh	SNCA expr inhib	KDM5B inh
COc1ccc(OC2CCN(C3CCCC3)CC2)c(C(=O)NCCCN2CCCC2=O)c1	3%	21	16%	32µM*
Cc1cn2nc(C(=O)NCc3ccc(C(F)(F)F)cc3)cc2c(N2CCCC2)n1	2%	8	-18%	28µM*
COc1ccc(-c2ccc(C(=O)NCCc3ccccc3)c(Cl)c2)nn1	.	0	.	.
CCO[C@H]1CN(C(=O)c2nc3ccccc3[nH]c2=O)C[C@@H]1O	-9%	32	9%	25µM*
Cc1ccc(S(=O)(=O)NC[C@H]2O[C@@H](CC(=O)N3CCN(c4ccccn4)CC3)[C@H](O)[C@@H]2O)cc1	1%	-4	1%	28µM*
CCCCc1ncc(-c2c(-c3ccccc3)ncn2CC2(CO)CCC2)[nH]1	-24%	5	-13%	i
COCCn1cnc2ccc(-c3ccnn3C)nc2c1=O	14%[87.6 µM]	10	-1%[87.6 µM]	35µM*
CN(C)C[C@@H]1CN(c2ncccn2)C[C@H]1NC(=O)Cc1cccc(F)c1	10%	-4	25%	25µM*
CN(C)C(=O)N1CCC2(CC1)CN(C(=O)c1cccc3[nH]ccc13)Cc1ccccc1O2	-5%	3	-16%	50µM*
COc1ccc(C(=O)NC2CCN(c3cc(-c4ccc(OC)cc4)[nH]n3)CC2)cc1	-10%	15	11%	?
CCc1nc2c(=O)n(CC(=O)NCc3cccc(Cl)c3)nc(C)c2s1	-1%	9	-4%	i
COCc1ccc2c(c1)c(OC(C)(C)C(=O)NCCN1CCOCC1)nn2CCC(C)C	2%	-1	26%	25µM*
COc1ccc(C=CC(=O)Nc2ccccc2C(=O)O)cc1OC	-6%	.	1.5µM*	.
Cc1ccc2c(c1)SC(C(=O)Nc1ccc(C)c(C)c1)C2 (centres undefined)	.	.	.	i
COc1cc(C(=O)Nc2ccc3oc(C)nc3c2)cc(OC)c1Br	.	.	.	i
Cc1ccccc1C(=O)n1nc(-c2cccnc2)nc1NCc1ccccc1	1%	20	-3%	i
Cn1cc(CN2Cc3c(cc(N4CCOCC4)nc3-c3ccc(CO)cc3)C2=O)cn1	11%[87.6 µM]	12	-18%[87.6 µM]	35µM*
COc1ccc(S(=O)(=O)NC[C@@H]2C=C(C)[C@H](CC(=O)N3CCN(C)CC3)C[C@H]2C(C)C)cc1	-16%	13	-11%	i
CCOCCNc1ncnc2c1CN(C1CCCNC1)C(=O)CN2C (centres undefined)	13%	2	?	?
CCCOc1nccnc1NC1CCN(C(=O)c2ccsc2)CC1	10%	0	-18%	28µM*
CCCc1noc(-c2cccn3c(CNC(=O)C4CCC4)nnc23)n1	-3%	3	13%	28µM*
CC(C)NC(=O)N1CCC(Oc2ccccc2-c2nc(-c3ccccc3)no2)C1 (centres undefined)	5%	-21	7%	?
COCCCNC(=O)c1cn2ccnc(-c3ccc(OC)cc3)c2n1	-15%	19	-1%	25µM*
Cn1cc(-c2cccc(CCOc3cnc4c(ccn4CC(=O)O)c3)c2)cn1	3%[87.6 µM]	-16	27%[87.6 µM]	40µM*
O=C(NC1CC(c2cc(NCCO)ncn2)C1)c1cc2ccccc2[nH]1 (centres undefined)	5%	9	14%	28µM*
SMILES	HEK293 viab	IP6K1 inh	SNCA expr inhib	KDM5B inh
c1coc(-c2ccnc3ncnn23)c1	12%	9	3%	28µM*
c1cc(-c2ccc3c(c2)OCCCO3)n2nc(C3CCC3)nc2n1	1%	0	89%	16µM*
Cc1ccc(-c2cc3c(ccn3C(C)C)c(C(=O)NCc3c(C)cc(C)[nH]c3=O)n2)cn1	-10%[87.6 µM]	-14	-22%[87.6 µM]	?
Cn1c(C(=O)NCC2CC2)nc2nc(-c3ccccc3)c(Cl)cc21	1%[87.6 µM]	3	-29%[87.6 µM]	40µM*
COc1ccc(Nc2ccnc(N3CCN(C(=O)Nc4ccccc4)CC3)n2)cc1	-6%	0	-6%	.
COc1ccccc1-c1cnc2n[nH]c(-c3ccccc3)c2n1	9%[87.6 µM]	17	?	35µM*
O=C(NCCN1CCCCC1)c1nnn2cc(-c3ccccc3)[nH]c(=O)c12	-14%	-14	-5%	i
Cc1nn(-c2ccccc2)c2c1C(C1CC1)N(C1CN(C(=O)C3CC3)C1)C2=O (centres undefined)	.	1	.	.

Assay outcomes as filed in PubChem BioAssay.
